# Laboratory results published in PubChem BioAssay.
# Assay: JC-1 mitochondrial potential readout, lung cancer cells – cell-based, A549, JC-1 fluorescence, basal, 24 h, 100 nL, profiling panel (AID 1138);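 note: A549 lung adenocarcinoma cells under basal conditions with no added stimulus; test concentration not given here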
# Settings: higher = more signal
row,Compound,z-score
1,CC(C)CCN1CCc2nc(COc3ccccc3)c3c(c2C1)CO[C@@H](C)C3,1.71
2,O=C(NN=C1C[C@@H](O)[C@@H](O)[C@@H]2[C@@H]3C(=O)N(Cc4ccccc4)C(=O)[C@@H]3CC[C@@H]12)OCc1ccccc1,0.257
3,CO[C@@H]1COC(=O)[C@@H](C)COC(=O)[C@@H](C)NC(=O)CC=C[C@@H]1C,-1.24
4,CO[C@@H]1COC(=O)CC=C[C@@H](C)[C@@H]2C=C[C@H](O)[C@@H](COC(=O)CC=C[C@H]1C)O2,1.81
5,COC(=O)[C@@H]1CC[C@H](C)[C@@H](c2ccc(C)cc2)N1C(=O)c1ccc(C=NO[C@H](C)c2cn([C@H](CO)Cc3ccccc3)nn2)cc1,-0.406
6,CCC=CCCC(OC(=O)c1ccc(Br)cc1)C1=CCCCC1=O (stereo unspecified),-0.158
7,CO[C@H]1COC(=O)[C@@H](C)COC(=O)[C@H](COCc2ccccc2)NC(=O)CC=C[C@H]1C,0.844
8,CCOC(=O)CCN1C(=O)[C@H]2[C@H]3[C@H](O)[C@H](O)CC(=NOCC(C)C)[C@H]3CC[C@H]2C1=O,0.46
9,C#CCCCON=C1C[C@@H](O)[C@@H](O)[C@@H]2[C@@H]3C(=O)N(CC)C(=O)[C@@H]3CC[C@@H]12,-0.39
10,CON=C1[C@H]2CCn3c(=O)n(-c4ccccc4)c(=O)n3[C@H]2[C@H](O)[C@@H]2O[C@H]12,0.758
11,CC(C)=CCCC(C)=CCON=C1C[C@@H](O)[C@@H](O)[C@@H]2[C@@H]3C(=O)N(C(C)(C)C)C(=O)[C@@H]3CC[C@@H]12,-0.872
12,CC(C)(C)N1C(=O)[C@H]2[C@H]3[C@H](O)[C@H](O)CC(=O)[C@@H]3CC[C@H]2C1=O,-0.662
13,CC(=O)OC[C@H]1O[C@H](CC=NO[C@H](C)c2cn([C@H](CO)Cc3ccccc3)nn2)C=C[C@@H]1OC(C)=O,-0.866
14,C=Cc1ccc([C@H]2N[C@H](C(=O)O)CC[C@@H]2C)cc1,1.28
15,O=C(C=Cc1ccc2c(c1)OCO2)c1ccc(F)cc1,-0.0292
16,C[C@@H]1CC[C@H]2C(=O)O[C@@H](Cc3ccccc3)CN2[C@H]1c1ccc(Br)cc1,0.362
17,C=CC1=C[C@H](O)[C@@H]2O[C@@H]2C12OCCCO2,-0.722
18,CCN1C(=O)[C@H]2[C@H]3[C@H](O)[C@H](O)CC(=NO[C@@H](C)c4cn([C@H](CO)Cc5ccccc5)nn4)[C@@H]3CC[C@H]2C1=O,-0.719

row,Compound,z-score
1,CCOC(=O)[C@H](Cc1ccccc1)NC(=O)CCC1CC(OC(=O)NCc2ccc3c(c2)OCO3)CC2(CCCC(COC(=O)NCCC(C)C)O2)O1 (stereo partly specified),-0.549
2,O=C1[C@H]2[C@H]3[C@H](O)[C@H](O)CC(=NOC[C@@H](O)COCc4ccco4)[C@H]3CC[C@H]2C(=O)N1C[C@@H]1CCCO1,-0.644
3,CC(C)=NO[C@H](C)c1cn([C@H](CO)Cc2ccccc2)nn1,-0.34
4,O=C1CCCC=C1C(O)CCCCBr (stereo unspecified),1.04
5,COC(=O)CC=C[C@@H](C)[C@@H](C=NOC[C@@H](O)[C@H]1O[C@@H]2OC(C)(C)O[C@@H]2[C@H]1O)NS(=O)(=O)c1ccc(C)cc1,-0.656
6,CCOC(=O)[C@H](Cc1ccccc1)NC(=O)CCC1CC(OC(=O)NCCc2ccc(F)cc2)CC2(CCCC(COC(=O)NCc3ccccc3)O2)O1 (stereo partly specified),0.216
7,COC(=O)CC=C[C@@H](C)[C@@H](C=NOC(C)CN1CCCc2nc(C)c(C)cc21)OC (stereo partly specified),-0.27
8,O=C1CCCC=C1C(O)CCOC(c1ccccc1)(c1ccccc1)c1ccccc1 (stereo unspecified),-0.228
9,C[C@@H]1C=CCC(=O)OC[C@H]2O[C@@H](C=C[C@@H]2O)[C@H](C)C=CCC(=O)OC1,2.16
10,CO[C@@H]1C=CCC(=O)N[C@@H](C)C(=O)OC[C@@H](OC)[C@H](C)CCCC(=O)OC[C@H]1C,-0.393
11,Cc1ccc(S(=O)(=O)OC[C@H]2CN3[C@H](c4ccc(Br)cc4)[C@@H](C)CC[C@H]3C(=O)O2)cc1,1.78
12,CC(C)=CCCC(C)=CCON=C1C[C@@H](O)[C@@H](O)[C@@H]2[C@@H]3C(=O)N(C4CCCCC4)C(=O)[C@@H]3CC[C@@H]12,-0.64
13,O=C1C=C[C@@H](O)[C@@H]2[C@@H]3C(=O)N(C[C@@H]4CCCO4)C(=O)[C@@H]3CC[C@@H]12,-0.117
14,CCOC(=O)[C@H](CC(C)C)NC(=O)CCC1CC(OC(=O)NCc2cccc3ccccc23)CC2(CCCC(COC(=O)NCCCN3CCCC3=O)O2)O1 (stereo partly specified),-0.754
15,Cc1ccc(S(=O)(=O)N[C@H]2COC(=O)CC=C[C@@H](C)COC(=O)CC=C[C@@H]2C)cc1,0.447
16,Cn1c(=O)n2n(c1=O)[C@H]1[C@H](O)[C@@H]3O[C@@H]3C(=O)[C@H]1CC2,-0.572
17,O=C1C[C@@H](O)[C@@H](O)[C@@H]2[C@@H]3C(=O)N(C[C@@H]4CCCO4)C(=O)[C@@H]3CC[C@@H]12,0.52
18,COc1ccc(O[C@H]2C=C[C@@H](c3ccccc3)O[C@@H]2CON=C2[C@H]3CCn4c(=O)n(-c5ccccc5)c(=O)n4[C@H]3[C@H](O)[C@@H]3O[C@H]23)cc1,-0.336
